Broadly, the Inhibition is the share of the control response that was lost under treatment. A lower Inhibition goes with a response near the control.

Results on 33 compounds are retold here after ChEMBL document CHEMBL1157539, “Thousands of chemical starting points for antimalarial lead identification” (Nature, 2010).

The subject of one assay is Plasmodium falciparum. Nature of the assay: GSK_TCMDC: Inhibition of Plasmodium falciparum 3D7 in whole red blood cells, using parasite LDH activity as an index of growth. Test compounds present at 2uM. The assay is classed as functional.
The next assay has as its system HepG2. Nature of the assay: GSK_TCMDC: Percent inhibition of human HepG2 cell line. Test compounds present at 10uM. The assay is classed as functional.

`CC(C)Cc1csc(NC(=O)C=Cc2ccco2)c1C(=O)O`: the Inhibition in the assay with Plasmodium falciparum turned out to be 82%; with HepG2, 4%.
For the compound `O=C(c1ccccc1)N1CCC[C@](CCCN2CCN(c3ccccc3O)CC2)(c2ccc(Cl)c(Cl)c2)C1`, the Inhibition was found to be 80% in the assay with Plasmodium falciparum and 16% with HepG2.
Take `CC(C)CNC(=O)c1ccc(-c2cccc(CN3CCC(N4CCCC4)CC3)c2)nc1.O=C(O)C(F)(F)F`: the Inhibition in the assay with Plasmodium falciparum came to 81%; with HepG2, 4%.
As for `COc1ccc(CN2CCN(CC(=O)Nc3cc(Cl)ccc3-n3cncn3)CC2)cc1F`, the Inhibition came out at 93% in the assay on Plasmodium falciparum and 0% with HepG2.
As to `CC(C)(C)c1cc(Cl)cc(C(=O)Nc2cc([N+](=O)[O-])ccc2Cl)c1O`, the Inhibition amounted to 91% in the assay on Plasmodium falciparum and 79% with HepG2.
The matching figures for `Cc1cc(OCCCN2CCCC2)ccc1NC(=O)COc1ccc(Cl)cc1C(=O)c1cc(C#N)cc(C(F)(F)F)c1`: 85% and 18%.
In the case of `COc1cccc(-c2cc3c(NCc4ccncc4)nccc3s2)c1`, the Inhibition came out at 87% in the assay with Plasmodium falciparum and 0% with HepG2.
Regarding `O=C(Nc1ccc(OC2CCN(CC3CC3)CC2)c(Cl)c1)c1ccc2ncccc2c1.O=C(O)C(F)(F)F`, the Inhibition is 84% in the assay with Plasmodium falciparum and 19% in the assay on HepG2.
Turning to `CNC(=O)c1ccc(/C=C/C(=O)N2CCc3ccc(-c4ccccc4)cc3C2c2cccc(C(F)(F)F)c2)cc1` (stereo unspecified), the Inhibition came out at 91% in the assay with Plasmodium falciparum and 9% in the assay on HepG2.
With `CC(C)CN1C(=O)C(c2ccc(F)c(F)c2)=C(O)C1c1ccccc1` (stereo unspecified), the Inhibition turned out to be 94% with Plasmodium falciparum and 0% in the assay on HepG2.
In the case of `Cl.Oc1cccc(Nc2ccnc3cc(-c4nccs4)ccc23)c1`, the values for the Inhibition with Plasmodium falciparum and with HepG2 were 98% and 0%, respectively.
For `Cc1cc2c(cc1C(F)(F)F)N(C(=O)Nc1ccc(C(=O)NCCN3CCCC3)cc1)CC2`, the Inhibition stood at 100% in the assay with Plasmodium falciparum and 10% with HepG2.
Take `CCCCNC(=O)C1CCCN(C(=O)c2ccc(O)c(-c3ccc(Cl)c(Cl)c3)c2)C1` (stereo unspecified): the Inhibition in the assay with Plasmodium falciparum is given as 83%; with HepG2 it was 3%.
On to `N#Cc1cc(N(CCCOc2cccc(OC(F)(F)F)c2)Cc2ccccc2C(F)(F)F)ccc1C(F)(F)F`, for which the figures for the Inhibition in the assay on Plasmodium falciparum and in the assay on HepG2 were 94% and 2%, respectively.
With `Nc1nc(O)c2cc(CNc3ccc(C(=O)N[C@@H](CCC(=O)O)C(=O)O)cc3)ccc2n1`, the Inhibition worked out at 96% in the assay on Plasmodium falciparum and 2% in the assay on HepG2.
Consider `CN(C)c1ccc(NC(=O)Nc2ccnc3ccccc23)cc1Br.Cl`, for which the results for the Inhibition in the assay on Plasmodium falciparum and with HepG2 were 98% and 21%, respectively.
Turning to `CN1CCC(N2CCN(C(=O)c3cccc(-c4cccc(-c5nc6ccccc6[nH]5)c4)c3)CC2)CC1`, the Inhibition in the assay with Plasmodium falciparum came out at 100%; in the assay on HepG2, 10%.
`Nc1[nH]c2ccccc2c(=O)c1-c1nc2ccccc2s1`: the Inhibition worked out at 97% in the assay on Plasmodium falciparum and 16% with HepG2.
Taken in the same sequence, the figures for `Cc1nn(-c2ccccc2)nc1C(=O)N(Cc1ccc(-c2ccc(CNCCc3ccc(S(C)(=O)=O)cc3)cn2)cc1)C1CC1.O=C(O)C(F)(F)F` were 84% and 9%.
For the compound `O=c1ccc2ccc(O)c(O)c2o1` [DAPHNETIN], the results for the Inhibition in the assay on Plasmodium falciparum and with HepG2 were 85% and 4%, respectively.
Taken in the same sequence, the figures for `O=C(Nc1cccc(Cl)c1)c1cc2ccccc2cc1O` were 97% and 4%.
Take `COc1cccc(-c2nc(Nc3ccncc3)c3ncn(C)c3n2)c1.O=C(O)C(F)(F)F`: the Inhibition with Plasmodium falciparum was 94%; in the assay on HepG2, 14%.
On to `CCn1c(-c2nonc2N)nc2c(-c3cccc(NC(=O)NCc4ccccc4)c3)ncc(OCCCN)c21.O=C(O)C(F)(F)F`, for which the Inhibition with Plasmodium falciparum is reported as 99%; in the assay on HepG2, 5%.
For `CO/N=C(\C)c1ccc2c(c1)CCN(CCC1CCC(NC(=O)c3cccc(-c4noc(C)n4)c3)CC1)CC2.Cl` (stereo unspecified), the Inhibition is on record as 90% in the assay with Plasmodium falciparum and 42% in the assay on HepG2.
For the compound `CCCN1CCN(CCNc2c3ccccc3nc3ccccc23)CC1`, the values for the Inhibition in the assay on Plasmodium falciparum and in the assay on HepG2 were 88% and 13%, respectively.
Take `Cc1nc(Cl)c2c(-c3ccccc3)csc2n1`: the Inhibition in the assay on Plasmodium falciparum was found to be 84%; in the assay on HepG2, 0%.
For `COc1cc(Cc2cnc(N)nc2N)ccc1OCc1csc(-c2ccc(Cl)cc2)n1`, the Inhibition with Plasmodium falciparum was determined as 93%; in the assay on HepG2, 39%.
Consider `CC1CN(c2ccc3[nH]cc(Sc4ccc(-c5cccs5)cc4)c3c2)CC(C)N1.Cl` (stereo unspecified), for which the Inhibition in the assay on Plasmodium falciparum amounted to 89%; in the assay on HepG2 it was 29%.
The matching figures for `CCc1cc(-c2n[nH]c(C(F)(F)F)c2-c2ccccc2)c(O)cc1OC`: 84% and 9%.
On to `CN(C)Cc1ccc(CNC2CCN(Cc3ccccc3Cl)CC2)cc1.O=C(O)C(F)(F)F`, for which the Inhibition in the assay with Plasmodium falciparum stood at 82%; in the assay with HepG2, 23%.
Consider `N=C(N)c1nc2ccccc2s1`, for which the Inhibition in the assay on Plasmodium falciparum is listed as 87%; with HepG2 it was 1%.
For the compound `COc1ccc(CNC(=O)Nc2cccc(-c3csc(NC(=N)N)n3)c2)cc1`, the Inhibition turned out to be 80% in the assay on Plasmodium falciparum and 8% in the assay on HepG2.
On to `Cc1csc2nc(C(C)c3ccc(NC(=O)c4cccs4)cc3)oc(=O)c12` (stereo unspecified), for which the Inhibition with Plasmodium falciparum was 90%; in the assay with HepG2, 0%.
